Broadly, the inhibition is the relative decrease from the control value, in per cent.

Among all 360,000 compounds or so, about 2,700 (0.75%) were called active. The sample holds actives, similar compounds and a random draw of the others, so the mix is not that of the screen. Cut-off read from the data, not from the text of the source: active = inhibition above about 4.5%; inactive = the rest.

This note sets out measurements from PubChem BioAssay AID651718 (The Scripps Research Institute Molecular Screening Center, 2012).

The test system of the test is Methionine sulfoxide reductase A (Bos taurus). Kind of test: inhibition of methionine sulfoxide reductase A – biochemical, absorbance, bovine, HTS, primary screen (AID 651718).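 Note: 0% = vehicle wells with enzyme and 100% = reference inhibitor wells.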 The note with it: purified bovine MsrA, absorbance read-out; at 15.5 µM; hits give high values.
As to `COc1ccccc1C1=CC(=O)C[C@H](c2ccc(F)cc2)C1`, the inhibition is 1.16% (inactive).
Regarding `Oc1cccc(CCc2ccccn2)c1`, the inhibition is -1% (inactive).
On to `Cc1ccc(N)cc1CN1CCN(c2ncc(Cc3ccccc3)cn2)CC1`, for which the inhibition was -0.75% (inactive).
As for `Cc1noc(C)c1NC(=O)Nc1ccc2c(c1)C(=O)N([C@H](C)CO)C[C@H](C)[C@H](CN(C)Cc1ccncc1)OCCCC[C@@H](C)O2`, the figure is -0.23% (inactive); as for `OC(c1ccccc1)(c1ccccc1)C1CCN(CCCOc2ccc(-c3ccsc3)cc2)CC1`, 0.25% (inactive); as for `Nc1ncnc2c1ncn2[C@@H]1O[C@H](C(=O)N[C@@H](CCc2ccccc2)C(=O)NCC(=O)N2CCOCC2)[C@@H](O)[C@H]1O`, -0.08% (inactive).
As for `Cc1ccc(CSc2nsc(C)c2C#N)cc1`, the figure is 0.38% (inactive); as for `COc1cccc(CNCc2ccc3c(c2)OCO3)c1`, 0.46% (inactive); as for `O=C(COC(=O)COc1cc(Cl)c(Cl)cc1Cl)NC1CC1`, 3.33% (inactive).
`Brc1cc(/C=N/n2cnnc2)oc1Br`: the inhibition was 2.05% (inactive).
As for `Cc1ccc(S(=O)(=O)N(C)c2ccc(OCC(=O)OCC(=O)N(CC#N)c3ccccc3)cc2)cc1`, the figure is 0.73% (inactive).
As for `COCCCNC(=O)C[C@H]1C[C@@]2(C(=O)OC)C(=C[C@H](C(C)(C)C)O[C@@H]2C)N(Cc2ccc3c(c2)OCO3)C1=O`, the figure is -0.56% (inactive); as for `Cc1noc(C)c1COc1ccc2ccc(=O)oc2c1`, 1.22% (inactive).
As for `COc1ccc(OC)c(C2C3=C(N=c4s/c(=C\c5cccc(O)c5)c(=O)n42)c2ccccc2CC3)c1` (centres undefined), the figure is 5.07% (active).
On to `Cc1cc(C(=O)NNC(=S)NC(C)c2ccccc2)cs1` (centres undefined), for which the inhibition was 0.13% (inactive).
As for `COc1ccccc1-c1cnn2c(N3CCOCC3)cc(C)nc12`, the figure is 1.96% (inactive).
To `CC1(C)OC(=O)C2=C(CC(CCc3ccccc3)OC2c2ccc(Cl)cc2)O1` (centres undefined) belongs 0.43% (inactive); to `CC(Nc1ccc([N+](=O)[O-])cc1[N+](=O)[O-])c1ccccc1` (centres undefined), 35.6% (active); to `Cc1cc2c(cc1C)NC1(C[C@H]3CCC(=O)N4CC[C@@H](C1)[C@@H]34)C(=NC(C)(C)CC(C)(C)C)N2` (some centres undefined), 0.45% (inactive).
To `Cc1ccc(S(=O)(=O)c2c[nH]c3ccc(Cl)cc3c2=O)cc1` belongs -0.29% (inactive); to `CCCc1ccc(OCc2ccc(C(=O)N/N=C/c3cccc([N+](=O)[O-])c3)o2)c(OC)c1`, 0.9% (inactive); to `CN1C(=O)CN2CCc3ccccc3C2c2cc(Cl)ccc21` (centres undefined), 1.04% (inactive).
`CCOC(=O)/C(C#N)=C\c1c(C)cc(C)c(COC(C)=O)c1C`: the inhibition is 0.74% (inactive).
As for `O=C(Oc1c(-c2ccco2)oc2ccccc2c1=O)c1cccnc1`, the figure is 5.77% (active); as for `O=C(CNC(=O)C(c1ccccc1)c1ccccc1)N/N=C\c1ccc2c(c1)OCO2`, 1.12% (inactive); as for `Cc1ccccc1N/N=C/c1ccc(N2CCOCC2)cc1`, 1.63% (inactive).
As for `CN(C)c1nc(N)nc(CSc2ccccn2)n1`, the figure is 0.24% (inactive).
As for `CNC[C@H](CC1CCCCC1)NC[C@H](NCCC1CCCC1)[C@H](C)O`, the figure is 0.32% (inactive); as for `C/C(=N\Nc1ccc(S(N)(=O)=O)cc1[N+](=O)[O-])c1cccs1`, 4.74% (active); as for `C/C(=N\Nc1nc2ccccc2[nH]1)c1cccs1`, 4.27% (inactive).
Turning to `Clc1cc(-c2ccc(/C=N/n3cnnc3)o2)ccc1Br`, the inhibition is 0.91% (inactive).
Take `O=C(c1ccc(Cn2cc([N+](=O)[O-])cn2)o1)N1CCCC1`: the inhibition was 0.09% (inactive).
As for `CCCOC(=O)c1cc2ccccc2oc1=O`, the figure is 13% (active); as for `Cc1[nH]nc2c1C(c1ccc(Br)cc1)NC2=O` (centres undefined), 0.64% (inactive); as for `COC(=O)N/N=C/c1ccc(-c2ccc(Cl)c(Cl)c2)o1`, 3.75% (inactive).
Regarding `COC(=O)Cc1nnn2c1[C@H](C)[C@H](c1ccccc1[N+](=O)[O-])OCC2`, the inhibition is 0.24% (inactive).
With `O=C(Nc1ccc(C(=O)O)cc1)/C(=C\c1ccccc1)NC(=O)c1ccc(Br)cc1`, the inhibition was -0.28% (inactive).
Take `COc1ccc(-c2ccc(Nc3ccc(S(=O)(=O)N4CCCC4)cc3)nn2)cc1OC`: the inhibition is 5.88% (active).
To `CCOC(=O)C1CSCCS(=O)(=O)N1Cc1ccc(Cl)cc1` (centres undefined) belongs -0.33% (inactive).
For the compound `O=C(C(=O)N1CCC(CNS(=O)(=O)Cc2ccccc2)CC1)c1cc2ccccc2o1`, the inhibition was 1.99% (inactive).
As for `C=CCN=C1NC(c2cccc(C(F)(F)F)c2)C(C(=O)OC)=C(C)N1C` (centres undefined), the inhibition was -0.08% (inactive).
As for `OC(CCl)CCl`, the figure is -0.37% (inactive).
On to `O=[N+]([O-])c1ccccc1Nc1ccc(O)cc1`, for which the inhibition is 2.41% (inactive).
On to `COC(=O)[C@H](CC(C)C)NS(=O)(=O)c1c(F)cccc1F`, for which the inhibition was 1.4% (inactive).
As to `CC(C)[C@H]1COCCS(=O)(=O)N1Cc1ccccc1-c1cccc2c1sc1ccccc12`, the inhibition was 1.34% (inactive).
`Cc1cc(N2CCN(C(=O)OC(C)(C)C)C[C@H]2C)ccc1N1CCN(Cc2ccccc2)[C@H](C)C1`: the inhibition was -0.82% (inactive).
For the compound `Cc1cc(OC(=O)NCCc2ccc(F)cc2)ccc1F`, the inhibition was 0.24% (inactive).
To `Cc1cc(C)nc(S/C=C/C(=O)c2ccccc2)n1` belongs 5.17% (active); to `COc1ccccc1C(=O)N/C(=C/c1ccc2c(c1)OCO2)C(=O)Nc1cccc(C(=O)O)c1`, 5.04% (active).
On to `CC(=O)c1ccc(S(=O)(=O)N2CCN(c3nc4c(C)c(C)ccc4cc3C#N)CC2)cc1`, for which the inhibition is 0.77% (inactive).
As for `CCCc1nc(SCC(=O)N2CCCC2)c2c(=O)n(C)c(=O)n(C)c2n1`, the figure is 5.22% (active); as for `COC(=O)C1=C(C)N(Cc2ccc(F)cc2)C(=S)NC1c1cccc(Cl)c1` (centres undefined), 0% (inactive); as for `Cc1ccc(NC(=O)N2c3ccccc3SC2c2ccco2)c(C)c1` (centres undefined), -0.74% (inactive).
As for `O=C(Nc1c(Cl)c(C2CC2)nn1-c1ccccc1)C(Cl)(Cl)Cl`, the figure is -0.78% (inactive).
In the case of `Cc1ccc(-c2ccc(/C=C(\C#N)C(N)=S)o2)c([N+](=O)[O-])c1`, the inhibition was 10.9% (active).
Regarding `C=CCOCCN(C)C1=NS(=O)(=O)c2ccccc21`, the inhibition was 0.32% (inactive).
To `CC(=O)c1sc2nc(SCC(=O)N3CCCCC3)[nH]c(=O)c2c1C` belongs 6.38% (active).
To `COCc1[nH]nc2c1C(c1ccccc1)N(c1ccccc1)C2=O` (centres undefined) belongs 2.45% (inactive); to `Cc1nc(NC(=O)C(C)(C)C)sc1[N+](=O)[O-]`, 0.16% (inactive).
